# Assay results published in PubChem BioAssay (EPA / NIEHS).
# Inconclusive results are not listed. Calls of active or inactive are those of the source. How the source made its calls, unless noted: active means hit-call score of the fitted dose curve at least 0.9, where 1 is the maximum; inconclusive means response in the unintended direction; inactive means score below 0.9.
# How the values were obtained:
# [1] = target: Cellular tumor antigen p53 (Homo sapiens) (UniProt P04637); assay: TOX21_p53_BLA_p2_ratio: Tox21 HCT-116 p53 Agonism Beta-lactamase Assay, Ratio, Phase 2 (AID 2283592)
# Chain of Cellular tumor antigen p53 (Homo sapiens) (P04637 whole entry, looked up): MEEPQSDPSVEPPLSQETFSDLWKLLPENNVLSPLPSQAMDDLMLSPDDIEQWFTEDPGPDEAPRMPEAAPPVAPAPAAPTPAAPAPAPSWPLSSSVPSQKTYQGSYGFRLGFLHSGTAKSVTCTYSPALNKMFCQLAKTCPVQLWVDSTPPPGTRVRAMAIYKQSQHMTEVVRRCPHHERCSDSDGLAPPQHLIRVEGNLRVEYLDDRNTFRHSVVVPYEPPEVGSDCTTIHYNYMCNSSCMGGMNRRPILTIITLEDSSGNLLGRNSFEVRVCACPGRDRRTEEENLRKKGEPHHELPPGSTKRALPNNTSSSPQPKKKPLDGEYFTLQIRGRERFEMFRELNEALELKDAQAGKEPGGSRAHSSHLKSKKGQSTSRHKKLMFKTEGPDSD
# In short: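 Human colon HCT116 cells with an inducible p53 beta-lactamase reporter are exposed to test chemicals for 16 h at 37C. Reporter induction is read as the 460/530 nm emission ratio after CCF4-AM loading, normalized to DMSO.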
# [2] = TOX21_p53_BLA_p4_viability: Viability Assessment in the Tox21 HCT-116 p53 Agonism Beta-lactamase Assay, Phase 4 (AID 2283597);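 further: hits lower the luminescence signal meaning cytotoxicity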
# In short: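 Luminescent ATP readout (CellTiter-Glo, 30 min, room temperature) in the same wells as the p53 bla ratio. HCT116 cells were treated for 16 h at 37C with DMSO-dissolved compounds.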
# [3] = target: Cellular tumor antigen p53 (Homo sapiens) (UniProt P04637); assay: TOX21_p53_BLA_p5_ratio: Tox21 HCT-116 p53 Agonism Beta-lactamase Assay, Ratio, Phase 5 (AID 2283599)
# In short: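 Beta-lactamase reporter ratio (blue 460 nm over green 530 nm, 405 nm excitation) after 2 h CCF4-AM loading, in HCT-116 cells exposed 16 h at 37 C to compounds pinned at 217-fold dilution. Increases relative to DMSO baseline scored.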
# [4] = target: Cellular tumor antigen p53 (Homo sapiens) (UniProt P04637); assay: TOX21_p53_BLA_p3_ratio: Tox21 HCT-116 p53 Agonism Beta-lactamase Assay, Ratio, Phase 3 (AID 2283596)
# In short: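 HCT116 p53-bla cells (4000/well) given compound in DMSO (217-fold dilution) after 5 h, incubated 16 h at 37C. CCF4-AM substrate 2 h at room temperature; 460/530 nm emission ratio, gain fitted against DMSO.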
# [5] = TOX21_p53_BLA_p5_viability: Viability Assessment in the Tox21 HCT-116 p53 Agonism Beta-lactamase Assay, Phase 5 (AID 2283600)
# In short: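 Seeded cells (4000/well) settle 5 h before compound addition. Plates then incubate 16 h at 37C, receive FRET substrate for 2 h, and finally CellTiter-Glo, with luminescence measured after a 30 min room-temperature incubation.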
# [6] = target: Cellular tumor antigen p53 (Homo sapiens) (UniProt P04637); assay: TOX21_p53_BLA_p4_ratio: Tox21 HCT-116 p53 Agonism Beta-lactamase Assay, Ratio, Phase 4 (AID 2283601)
# In short: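 Signal is the blue/green (460nm/530nm) ratio of cleaved versus uncleaved CCF4-AM substrate, read after 2 h substrate loading. Cells were HCT116 carrying the p53-responsive beta-lactamase reporter, dosed 16 h at 37C, 5% CO2; CellTiter-Glo measured in parallel.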
# [7] = TOX21_TRB_BLA_Antagonist_Followup_viability: Viability Assessment in the Tox21 Thyroid Hormone Receptor beta Antagonism Beta-lactamase (BLA) Follow-Up Assay (AID 2283961)
# In short: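 In the same wells as the reporter read, cell health was gauged by CellTiter-Glo ATP luminescence, with signal loss indicating reduced viability. Cells had been exposed to test compounds for 18 h.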
# [8] = CCTE_Harrill_HTTr_Viability_MCF7: CCTE's 6-hour Cell Viability Assessment for the High-Throughput Transcriptomics (HTTr) Platform, in MCF-7 cells cultured in DMEM + 10% fetal bovine serum, Harrill Lab (AID 2284010; active means hit-call score of the fitted dose curve at least 0.9, where 1 is the maximum; inactive means score below 0.9)
# In short: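 MCF-7 cells in DMEM + 10% FBS, 384-well, exposed 6 h to an eight-point dilution series. Membrane integrity scored by high-content imaging of propidium iodide exclusion; bidirectional fit versus DMSO.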
# [9] = CCTE_Harrill_HTTr_Apoptosis_MCF7: CCTE's 6-hour Apoptosis Assessment for the High-Throughput Transcriptomics (HTTr) Platform, in MCF-7 cells cultured in DMEM + 10% fetal bovine serum, Harrill Lab (AID 2284011; active means hit-call score of the fitted dose curve at least 0.9, where 1 is the maximum; inactive means score below 0.9)
# In short: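 Apoptosis in MCF-7 cells grown in DMEM with 10% fetal bovine serum was scored after a six hour exposure by high content imaging of caspase-3/7 activation (CellEvent Caspase 3/7 Green), with DMSO serving as negative control and baseline.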
# [10] = CCTE_Harrill_HTTr_CellCount_MCF7: CCTE's Cell Proliferation Assessment for the High-Throughput Transcriptomics (HTTr) Platform, Harrill Lab (AID 2284012);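 further: cells exposed to compound for six hours; intended direction is loss of nuclei count meaning fewer cells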
# In short: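 MCF7 cells exposed 6 hours to an eight-point dilution series; Hoechst-stained nuclei counted by high-content imaging. Bidirectional curve fitting against DMSO baseline.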
# [11] = target: PGR (gene 5241) (UniProt P06401); assay: TOX21_PR_BLA_Followup_Agonist_ratio: Tox21 HEK293 Progesterone Receptor (PR) Agonism Beta-lactamase Follow-Up Assay, Ratio (AID 2283933)
# Chain of PGR (gene 5241) (P06401 whole entry, looked up): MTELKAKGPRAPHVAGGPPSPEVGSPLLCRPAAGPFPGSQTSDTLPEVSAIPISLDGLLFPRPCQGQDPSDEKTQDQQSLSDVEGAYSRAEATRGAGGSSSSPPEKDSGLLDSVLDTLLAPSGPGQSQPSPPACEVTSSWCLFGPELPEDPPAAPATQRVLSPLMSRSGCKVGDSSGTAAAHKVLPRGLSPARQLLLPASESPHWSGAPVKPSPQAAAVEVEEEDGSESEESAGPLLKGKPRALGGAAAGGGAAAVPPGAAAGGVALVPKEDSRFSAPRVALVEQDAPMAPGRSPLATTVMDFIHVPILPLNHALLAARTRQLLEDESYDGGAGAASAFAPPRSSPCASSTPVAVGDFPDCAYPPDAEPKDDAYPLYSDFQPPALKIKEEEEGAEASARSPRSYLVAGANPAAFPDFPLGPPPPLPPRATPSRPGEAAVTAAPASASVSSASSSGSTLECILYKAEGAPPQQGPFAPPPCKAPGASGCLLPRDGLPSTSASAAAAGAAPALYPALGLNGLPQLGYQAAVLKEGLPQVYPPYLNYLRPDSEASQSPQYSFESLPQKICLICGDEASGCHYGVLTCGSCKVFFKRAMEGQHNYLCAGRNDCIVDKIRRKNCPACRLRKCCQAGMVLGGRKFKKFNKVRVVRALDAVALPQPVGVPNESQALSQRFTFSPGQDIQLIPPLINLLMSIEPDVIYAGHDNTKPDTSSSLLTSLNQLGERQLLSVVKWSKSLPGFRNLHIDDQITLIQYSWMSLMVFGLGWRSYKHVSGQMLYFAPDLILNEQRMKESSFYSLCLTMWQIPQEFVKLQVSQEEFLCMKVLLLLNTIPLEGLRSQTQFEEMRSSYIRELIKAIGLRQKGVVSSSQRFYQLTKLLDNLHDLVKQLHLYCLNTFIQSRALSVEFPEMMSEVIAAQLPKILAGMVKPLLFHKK
# In short: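 PR-UAS-bla HEK293T cells in medium with 2% charcoal-stripped FBS were dosed after 6 h plating and incubated 16 h at 37C. LiveBLAzer FRET substrate was added for 2 h at room temperature. Cleaved/uncleaved substrate ratio fitted against DMSO; CellTiter-Glo viability run in the same wells.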
# [12] = target: PGR (gene 5241) (UniProt P06401); assay: TOX21_PR_BLA_Followup_Antagonist_ratio: Tox21 HEK293 Progesterone Receptor (PR) Antagonism Beta-lactamase Follow-Up Assay, Ratio (AID 2283934)
# In short: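 PR-UAS-bla HEK293T cells, 3,000/well in 2% charcoal-stripped FBS, given compound plus 1nM R5020 agonist for 16 hr at 37C. Beta-lactamase FRET substrate 2 hours, ratio cleaved/uncleaved fluorescence; viability by CellTiter-Glo in same wells.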
# [13] = target: PGR (gene 5241) (UniProt P06401); assay: TOX21_PR_LUC_Followup_Agonist: Tox21 HEK293 Progesterone Receptor (PR) Agonism Luciferase Follow-Up Assay (AID 2283937; active means hit-call score of the fitted dose curve at least 0.9, where 1 is the maximum; inactive means score below 0.9)
# In short: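 HEK293-PR-A-luc cells, conditioned 5 days in 10% charcoal-stripped FBS medium, seeded 3,000/well for 5 h, then compound-treated 16 h at 37C. ONE-Glo luminescence read after 30 min at room temperature; gain of signal versus DMSO.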
smiles,measurement,setting,value
CCOC(=O)[C@H](CCc1ccccc1)N[C@@H](C)C(=O)N1CC2(C[C@H]1C(=O)O)SCCS2,outcome,[1],inactive
same,outcome,[2],inactive
same,outcome,[3],inactive
O=C(CO)[C@@H](O)[C@H](O)[C@@H](O)CO,outcome,[1],inactive
same,outcome,[4],inactive
same,outcome,[5],inactive
CC(COc1ccccc1)NC(C)C(O)c1ccc(O)cc1 (configuration not stated),outcome,[1],inactive
same,outcome,[4],inactive
same,outcome,[6],inactive
COC(=O)Nc1nc2ccc(C(=O)c3cccs3)cc2[nH]1,AC50,[1],0.0943 µM (active)
same,AC50,[4],0.0458 µM (active)
same,outcome,[5],inactive
NNc1nnc(NN)c2ccccc12,outcome,[1],inactive
same,outcome,[2],inactive
same,outcome,[3],inactive
same,outcome,[5],inactive
same,outcome,[6],inactive
[O]=[Bi][O][Bi]=[O],outcome,[1],inactive
same,outcome,[4],inactive
same,outcome,[5],inactive
same,outcome,[6],inactive
C#C[C@]1(O)CC[C@H]2[C@@H]3CCC4=CC(=O)CC[C@@H]4[C@H]3C(=C)C[C@@]21CC,outcome,[1],inactive
same,outcome,[4],inactive
same,outcome,[3],inactive
same,outcome,[6],inactive
same,outcome,[7],inactive
Cc1cnc(C)c(C)n1,outcome,[1],inactive
same,outcome,[4],inactive
same,outcome,[5],inactive
same,outcome,[6],inactive
Brc1ccc(-c2ccccc2)cc1,outcome,[1],inactive
same,outcome,[4],inactive
same,outcome,[6],inactive
NC(=O)N1c2ccccc2CC(=O)c2ccccc21,outcome,[1],inactive
same,outcome,[4],inactive
same,outcome,[6],inactive
same,outcome,[8],inactive
same,outcome,[9],inactive
same,outcome,[10],inactive
CC(CN(C)C)CN1c2ccccc2CCc2ccccc21 (configuration not stated),outcome,[1],inactive
same,outcome,[4],inactive
same,outcome,[5],inactive
same,outcome,[6],inactive
NC(=O)c1ccccc1[N+](=O)[O-],outcome,[1],inactive
same,outcome,[4],inactive
same,outcome,[6],inactive
CCOC(=O)C1=C(C)NC(C)=C(C(=O)OC)C1c1cccc(Cl)c1Cl (configuration not stated),outcome,[1],inactive
same,outcome,[4],inactive
same,outcome,[3],inactive
same,outcome,[6],inactive
same,outcome,[11],inactive
same,AC50,[12],14.7 µM (active)
same,outcome,[13],inactive
O=C(O)CCS,outcome,[1],inactive
same,outcome,[2],inactive
same,outcome,[5],inactive
same,outcome,[6],inactive
CC(=O)OCC(=O)Nc1cc(C#N)cc(NC(=O)COC(C)=O)c1Cl,outcome,[1],inactive
same,outcome,[2],inactive
same,outcome,[5],inactive
CO[C@H]1/C=C/O[C@@]2(C)Oc3c(C)c(O)c4c(O)c(c5c(nc6cc(C)ccn65)c4c3C2=O)NC(=O)/C(C)=C\C=C\[C@H](C)[C@H](O)[C@@H](C)[C@@H](O)[C@@H](C)[C@H](OC(C)=O)[C@@H]1C,outcome,[1],inactive
same,outcome,[2],inactive
same,outcome,[6],inactive
COc1ccc([C@@H]2CC(=O)c3c(O)cc(O[C@@H]4O[C@H](CO[C@@H]5O[C@@H](C)[C@H](O)[C@@H](O)[C@H]5O)[C@@H](O)[C@H](O)[C@H]4O)cc3O2)cc1O,outcome,[1],inactive
same,outcome,[2],inactive
same,outcome,[3],inactive
same,outcome,[6],inactive
